Measured values taken from ChEMBL document CHEMBL3988442, “University of Dundee, Small-Polar-MMV Screening Library” (2021).
Hit rate of the full screen: of about 69,000 compounds, about 420 (0.61%) showed an effect of 50% or more. Many of the other results were omitted from the sample, so strong results are more common in it than they were.

Biological target: T1, Histidine--tRNA ligase (Leishmania infantum) (UniProt A4I591)
T1 sequence (whole entry): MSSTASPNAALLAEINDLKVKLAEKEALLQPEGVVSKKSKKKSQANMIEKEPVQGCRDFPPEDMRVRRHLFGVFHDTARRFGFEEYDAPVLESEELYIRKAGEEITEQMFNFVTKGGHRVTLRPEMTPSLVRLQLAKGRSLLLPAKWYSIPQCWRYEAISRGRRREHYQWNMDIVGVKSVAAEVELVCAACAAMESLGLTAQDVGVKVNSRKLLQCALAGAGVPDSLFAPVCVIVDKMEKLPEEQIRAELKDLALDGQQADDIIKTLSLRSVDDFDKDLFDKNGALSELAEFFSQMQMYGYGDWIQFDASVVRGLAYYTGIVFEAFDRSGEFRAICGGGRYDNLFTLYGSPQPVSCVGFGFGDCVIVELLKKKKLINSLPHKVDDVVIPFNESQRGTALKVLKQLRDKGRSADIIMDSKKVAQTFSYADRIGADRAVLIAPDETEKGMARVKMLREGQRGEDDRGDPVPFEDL
Experiment: Leishmania infantum Histidine tRNA synthetase (LdHisRS)
Format: functional
Parameters: scale not given: in the data most compounds retested in dose-response had high values
Conditions: 30 µM

SMILES | Percent Effect [%]
CC(C)=CCN1CCN(Cc2ncc[nH]2)[C@H]2CS(=O)(=O)C[C@H]21 | 0
Cc1cc(C)cc(OCCC(=O)NC2CC(=O)N(C)C2)c1 (centres undefined) | 74.7
CCc1oc(C(=O)N2CC[C@H]3CC[C@@H](C2)N3)cc1CN(CC)CC | 12.6
Cc1ccccc1-c1ncc(CNCc2csc(C(C)C)n2)s1 | 20
CCNc1cc(N2CCN(C(=O)c3ccc(OC)cc3)CC2)nc(C)n1 | 2.4
CN1[C@H](CN2CCCC2)C[C@@H]2CN(Cc3ccoc3)CC[C@@H]21 | 6.84
Cc1nn(C)c(C)c1S(=O)(=O)N1CC[C@@H]2O[C@@H](C)C[C@H]2C1 | 7.69
CCn1nc2c(cc1=O)CN(Cc1nc(-c3cccnc3)no1)CC2 | 14.7
Cc1ccccc1-c1noc(CN2CCc3nn(C)c(=O)cc3C2)n1 | 103
CC(NC(=O)N1CCC(c2ccccc2)CC1)c1nncn1C (centres undefined) | 13.8
O=C1OCCN1CC(=O)N1C[C@H]2CC[C@@H]1CN(Cc1cscn1)C2 | -18.2
CC(C)(C)c1ccc(OCC(=O)O)c(CN2C[C@H]3C[C@H](O)C[C@H]3C2)c1 | 14.5
CNC(=O)[C@H]1C[C@@H]2CN(S(=O)(=O)c3ccccc3)C[C@@H]2N1C(C)=O | 14.2
CC(C)[C@H](NC(=O)N1CCC(Cc2ccccc2)CC1)C(=O)O | -2.5
COc1ccc(Oc2nccc3occc23)cc1CN1CCCC1 | 58.1
CN(C)C(=O)c1cccc(NC(=O)Cc2cc(F)ccc2F)n1 | 19.7
Clc1ccc(C2(CNC3=NCCN3)CCCCC2)cc1 | 50
O=C1CC2(CCN(Cc3ccc4cccc(O)c4n3)CC2)CN1 | 63.2
O=C(N1CCOCC1)[C@@]12CCO[C@@H]1CCN(CC1CCCCC1)C2 | -3.88
c1cncc(CN2CC[C@@H]3O[C@H](COCCN4CCCC4)CC[C@@H]32)c1 | 16
Cc1nccc(C2CN(Cc3ccc(-c4ccccc4C(=O)O)o3)C2)n1 | 12.7
COc1ccc(CNCCC(=O)N2CCc3sccc3C2)cc1O | 26.9
COc1cc(CN2CCN(c3cccc(OC)c3)C(=O)C2)cc(OC)c1 | 18.3
CN1CCO[C@@H]2CN(S(=O)(=O)c3ccc(F)cc3)CC[C@@H]2C1 | 17.9
